In PubChem BioAssay (NCATS) one finds max response data, which are given here for 38 compounds.

Records with an inconclusive call do not appear. Values without a mark were called inactive. The call rests on the fitted dose curve; in most records, active means well fitted curve in the direction sought with a large enough effect; inconclusive means small, poorly fitted or top-dose-only effect, or another doubt; inactive means no such curve, though single readings can be large or run the other way.
On the % scale 0 is the no-effect control and ±100 the full control effect.

This test in a line: qHTS Assay for Identifying Gametocytocidal Compounds (AID 743244).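 Further: actives lower the fluorescent signal which means gametocytes are killed.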 The conditions noted are these: P. falciparum 3D7 stage III-V gametocytes, alamarBlue, 72 h; max response: stronger effect = lower value. Put shortly:
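P. falciparum 3D7 stage III–V gametocytes (20,000 cells/well) were exposed to compounds for 72 h at 37 °C, 5% CO2. AlamarBlue was then added for 24 h; decreased resorufin fluorescence (Ex 525/Em 598 nm) indicated loss of viability.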
With `CN1CCCN=C1COC(=O)C(O)(c1ccccc1)C1CCCCC1` (stereo not drawn), the max response was -2.61%.

As to `OCCN1C[C@H](O)[C@@H](O)[C@H](O)[C@H]1CO`, the max response was 4.21%.

As to `Cc1ccsc1/C=C/C1=NCCCN1C`, the max response was 6.27%.

On to `Nc1ccncc1N`, for which the max response is 8.86%.

Take `CN1CC(=O)NC1=N`: the max response is -8.6%.

Take `Cn1c(=O)c2c(ncn2CCO)n(C)c1=O`: the max response was 6.91%.

Regarding `C[C@]1(Cn2ccnn2)[C@H](C(=O)O)N2C(=O)C[C@H]2S1(=O)=O`, the max response was 9.4%.

As for `COc1ccc(NS(=O)(=O)c2ccc(N)cc2)nn1`, the max response is 10.4%.

As for `CCCCCCCCCCCCCCCCN`, the max response was 6.4%.

With `O=C1CC[C@@H](C(=O)O)N1`, the max response was -5.19%.

As to `CCOC(=O)[C@H](CCc1ccccc1)N[C@@H](C)C(=O)N1Cc2cc(OC)c(OC)cc2C[C@H]1C(=O)O`, the max response was 0.618%.

As for `CN[C@@H]1[C@H](O)[C@H](NC)[C@H]2O[C@@]3(O)C(=O)C[C@@H](C)O[C@H]3O[C@@H]2[C@H]1O`, the max response was 2.93%.

For `NC(=O)NC1NC(=O)NC1=O` (stereo not drawn), the max response is -4.09%.

As to `COc1ccccc1Oc1c(NS(=O)(=O)c2ccc(C(C)(C)C)cc2)nc(-c2ncccn2)nc1OCCO`, the max response was -3.79%.

As for `COc1ccc(Cc2cnc(N)nc2N)cc1OC`, the max response was 1.42%.

In the case of `CC(=O)N[C@@H](CC(C)C)C(=O)O`, the max response is -15.3%.

Turning to `CC(=O)OC[C@H]1O[C@@](COC(C)=O)(O[C@H]2O[C@H](COC(C)=O)[C@@H](OC(C)=O)[C@H](OC(C)=O)[C@H]2OC(C)=O)[C@@H](OC(C)=O)[C@@H]1OC(C)=O`, the max response is -6.87%.

As to `NNc1nnc(NN)c2ccccc12`, the max response is 5.69%.

In the case of `CCOC(=O)[C@H](CCc1ccccc1)N[C@@H](C)C(=O)N1CCC[C@H]1C(=O)O`, the max response was -2.72%.

On to `CCOC(=O)OC(C)OC(=O)[C@@H]1N2C(=O)[C@@H](NC(=O)[C@H](N)c3ccccc3)[C@H]2SC1(C)C` (stereo partly drawn), for which the max response was 15.8%.

As to `CCCCCOC(=O)Nc1nc(=O)n([C@@H]2O[C@H](C)[C@@H](O)[C@H]2O)cc1F`, the max response is 5.02%.

Turning to `Cc1cccc(C(=O)O)c1O`, the max response was 2.78%.

In the case of `NS(=O)(=O)c1ccc(NC(=O)CCC(=O)O)cc1`, the max response was -3.82%.

Take `C[C@H]1COc2c(C3(N)CC3)c(F)cc3c(=O)c(C(=O)O)cn1c23`: the max response is -1.28%.

On to `C[C@@H](N)C(=O)O`, for which the max response was -2.49%.

`COc1cc(C(=O)NCCCCCC(=O)O)cc(OC)c1OC`: the max response is 4.11%.

`C[N+]1(C)CCCC(OC(=O)C(O)(c2ccccc2)c2ccccc2)C1` (stereo not drawn): the max response is 8.34%.

Consider `CC[C@]12CCCN3CCc4c(n(c5ccccc45)[C@@](O)(C(=O)OC)C1)[C@@H]32`, for which the max response was 13.2%.

Turning to `COc1ccc2cc(CCC(C)=O)ccc2c1`, the max response is -1.38%.

Regarding `O=C(O)c1ccccc1C(=O)Nc1ccc(S(=O)(=O)Nc2nccs2)cc1`, the max response was 31%.

`CCCCC1(COC(=O)CCC(=O)O)C(=O)N(c2ccccc2)N(c2ccccc2)C1=O`: the max response is 1.1%.

For the compound `CCCCCCCCCCOc1cc2c(=O)c(C(=O)OCC)c[nH]c2cc1OCC`, the max response was -3.15%.

Turning to `Cc1cc(C)c(NC(=O)CN(CC(=O)O)CC(=O)O)c(C)c1Br`, the max response is 9.03%.

Regarding `C[N+](C)(C)CC[N+]1(C)Cc2c(Cl)c(Cl)c(Cl)c(Cl)c2C1`, the max response was -6.87%.

`O=C(/C=C/c1ccc(O)c(O)c1)O[C@@H]1C[C@@](OC(=O)/C=C/c2ccc(O)c(O)c2)(C(=O)O)C[C@@H](O)[C@@H]1O`: the max response was 3.41%.

With `CC(=O)[C@@]1(O)CC[C@H]2[C@@H]3C[C@H](C)C4=CC(=O)C=C[C@]4(C)[C@@]3(F)[C@@H](O)C[C@@]21C`, the max response is -2.09%.

As for `O=c1[nH]c(=O)n([C@H]2C[C@H](O)[C@@H](CO)O2)cc1I`, the max response is 3.28%.

As to `O=C(O)Cn1c(C(=O)Nc2nc(-c3ccccc3Cl)cs2)cc2ccccc21`, the max response was 1.71%.
